Counter-ions that a name gives are not always drawn.
Tested on: MDA-MB-468
Experiment: phospho-S6 immunofluorescence (DAPI-normalised), per-plate z-score; higher = higher phospho-S6 signal (less pathway suppression)
Conditions: 24 h
Procedure: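 GPCR-targeted compound library (MedChemExpress HY-L006) tested on MDA-MB-468 PTEN-null TNBC cells in 384-well plates at 0.1, 1 or 10 uM, combined with vehicle, GDC0941 450 nM or lapatinib 1 uM, for 24 h. Phospho-S6 (S240/244) immunofluorescence normalised to DAPI and expressed as a per-plate z-score; values are the mean of biological triplicates.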

Row | Structure (SMILES) | phospho-S6 immunofluorescence (z-score) (co-treatment: GDC0941 450 nM) | phospho-S6 immunofluorescence (z-score) (co-treatment: lapatinib 1 uM) | phospho-S6 immunofluorescence (z-score) (co-treatment: vehicle)
1 | OCCOCCN1CCN(C2=Nc3ccccc3Sc3ccccc32)CC1 [Quetiapine (fumarate)] (compound 10 µM) | -0.84 | 0.29 | -0.03
2 | COc1cc2c(cc1OC)CC(=O)N(CCCN(C)C[C@H]1Cc3cc(OC)c(OC)cc31)CC2 [Ivabradine (hydrochloride)] (compound 10 µM) | -0.44 | -0.13 | -0.38
3 | C[C@@H](NCCCc1cccc(C(F)(F)F)c1)c1cccc2ccccc12 [Cinacalcet] (compound 10 µM) | -5.01 | -7.68 | -6.21
4 | CCCCN1CCC(CNC(=O)c2c3n(c4ccccc24)CCCO3)CC1 [Piboserod] (compound 10 µM) | -0.39 | -0.44 | 0.08
5 | CCCCc1ccc(NS(=O)(=O)c2ccc(F)cc2)cc1 (compound 10 µM) | -3.59 | -8.48 | -10.2
6 | C=CCN1CCc2nc(N)sc2CC1 (compound 10 µM) | 0.68 | 0.22 | 0.33
7 | CC(C)Oc1ccc(-c2nc(-c3cccc4c3CC[C@@H]4NCCO)no2)cc1C#N [Ozanimod] (compound 10 µM) | 0.72 | -0.62 | -0.3
8 | CC[N+](CC)(CC)CCOc1cccc(OCC[N+](CC)(CC)CC)c1OCC[N+](CC)(CC)CC [Gallamine Triethiodide] (compound 10 µM) | 0.5 | -0.13 | 0.47
9 | OCc1cc(C(O)CNCCCCCCOCCCCc2ccccc2)ccc1O (centres undefined) [Salmeterol (xinafoate)] (compound 10 µM) | 1.01 | -2.27 | 2.28
10 | O=C(Nc1ccc([N+](=O)[O-])cc1O)Nc1ccccc1Br (compound 10 µM) | -1.44 | 0.89 | -0.39
11 | O=C(O)COc1cccc(CN(Cc2ccc(-n3cccn3)cc2)S(=O)(=O)c2cccnc2)c1 [Taprenepag] (compound 10 µM) | -0.91 | 0.34 | -0.73
12 | O=C(/C=C/c1ccc(Cl)cc1)N1CCC2(CC1)CN(Cc1ccc(Cl)c(Cl)c1)C(=O)O2 (compound 10 µM) | -2.76 | -2.4 | -1.92
13 | Cc1ccc(NC(=S)NNc2c([N+](=O)[O-])cc(C(F)(F)F)cc2[N+](=O)[O-])cc1Cl (compound 10 µM) | 0.79 | -0.44 | -0.73

From the supplement of paper PMC7411640
